Some of the results follow. The hit rate among all sequences tested is not known here.

These results are taken from the supplement of paper PMC3545927.

This test concerns the target furin, P09958. Description: furin cleavage Z-score vs untreated control; higher = more cleavage, active = 3.5 or more, inactive = 1 or less, 8 variable residues between constant flanks. In a few lines: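 Magnetic beads held 8-mer peptides by the N-terminus, each fused to a cDNA oligonucleotide, and purified furin was added for 7.5, 15 or 30 min. Released DNA was sequenced after PCR adapter tagging. The cleavage Z-score is the log count relative to furin-free reactions, lowess-adjusted and divided by median absolute deviation.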
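Further: purified furin at 1:10 enzyme:substrate in 50 mM HEPES pH 7.5.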

furin, P09958, sequence (P09958 whole entry, the tested form may be a part): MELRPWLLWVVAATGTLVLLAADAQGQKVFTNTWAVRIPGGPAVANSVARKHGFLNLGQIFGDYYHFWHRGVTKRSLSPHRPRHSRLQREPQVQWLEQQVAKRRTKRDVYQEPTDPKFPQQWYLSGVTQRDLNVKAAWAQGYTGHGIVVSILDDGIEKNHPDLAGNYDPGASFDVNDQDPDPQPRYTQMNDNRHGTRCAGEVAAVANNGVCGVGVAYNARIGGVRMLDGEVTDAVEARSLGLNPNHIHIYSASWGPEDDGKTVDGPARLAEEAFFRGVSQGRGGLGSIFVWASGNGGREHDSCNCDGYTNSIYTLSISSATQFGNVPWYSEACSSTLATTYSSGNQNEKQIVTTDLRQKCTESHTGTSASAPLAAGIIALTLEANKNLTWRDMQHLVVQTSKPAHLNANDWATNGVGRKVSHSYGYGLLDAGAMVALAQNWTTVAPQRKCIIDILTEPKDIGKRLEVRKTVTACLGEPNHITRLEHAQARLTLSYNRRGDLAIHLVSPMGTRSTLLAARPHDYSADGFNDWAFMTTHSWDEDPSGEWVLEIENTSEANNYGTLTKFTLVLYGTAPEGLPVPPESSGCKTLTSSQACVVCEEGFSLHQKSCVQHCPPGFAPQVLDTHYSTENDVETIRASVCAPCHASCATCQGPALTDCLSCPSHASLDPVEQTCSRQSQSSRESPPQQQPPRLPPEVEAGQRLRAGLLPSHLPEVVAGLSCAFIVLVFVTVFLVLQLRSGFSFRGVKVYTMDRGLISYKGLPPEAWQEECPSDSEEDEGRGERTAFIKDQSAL

In the case of CASDPCSAHLAGNASASA [HC2491], the “furin cleavage Z-score” value by setting is: (7.5 min) -0.0824 (inactive); (15 min) 0.0077 (inactive); (30 min) 0.561 (inactive).

In the case of CAFTPCSAHLAGNASASA [HC2467], the “furin cleavage Z-score” value runs as follows: (7.5 min) -2.12 (inactive); (15 min) -1.48 (inactive); (30 min) -1.08 (inactive).

On to CATTPCSKSWAGNASASA [HC1894], for which the “furin cleavage Z-score” value reads like this: (7.5 min) 0.86 (inactive); (15 min) -0.828 (inactive); (30 min) 1.43.

For CALVGAPLGGAGNASASA [HC230], the “furin cleavage Z-score” value (7.5 min) was 0.473 (inactive), the “furin cleavage Z-score” value (15 min) is 0.0326 (inactive) and the “furin cleavage Z-score” value (30 min) was -0.438 (inactive).

For the sequence CAWLIRRRRSAGNASASA [FS-1180], the “furin cleavage Z-score” value is 13.7 (active) (7.5 min), 13.5 (active) (15 min) and 11.2 (active) (30 min).

As to CAWWRRRRRSAGNASASA [FS-1503], the “furin cleavage Z-score” value (7.5 min) was 12.2 (active), the “furin cleavage Z-score” value (15 min) is 12.2 (active) and the “furin cleavage Z-score” value (30 min) was 8.61 (active).

For the sequence CARSTRDVQAAGNASASA [FS-3212], the “furin cleavage Z-score” value by setting is: (7.5 min) 6.84 (active); (15 min) 7.38 (active); (30 min) 6.15 (active).

As to CAEYPCHRPSAGNASASA [HC2329], the “furin cleavage Z-score” value (7.5 min) is -1.31 (inactive), the “furin cleavage Z-score” value (15 min) was -1.61 (inactive) and the “furin cleavage Z-score” value (30 min) is 0.059 (inactive).

As for CAFYNRRRRSAGNASASA [FS-528], the “furin cleavage Z-score” value by setting is: (7.5 min) 10.4 (active); (15 min) 10.5 (active); (30 min) 8.75 (active).

In the case of CADLARHYKSAGNASASA [FS-982], the “furin cleavage Z-score” value by setting is: (7.5 min) 1.07; (15 min) -0.538 (inactive); (30 min) -1.88 (inactive).

Take CAYKGVWRVDAGNASASA [HC1168]: the “furin cleavage Z-score” value runs as follows: (7.5 min) -0.715 (inactive); (15 min) -0.703 (inactive); (30 min) 0.326 (inactive).

Regarding CAHFLSQTKQAGNASASA [HC946], the “furin cleavage Z-score” value reads like this: (7.5 min) -1.62 (inactive); (15 min) -0.0771 (inactive); (30 min) 0.398 (inactive).

On to CASTPCSAHYAGNASASA [HC2569], for which the “furin cleavage Z-score” value was -0.833 (inactive) (7.5 min), 0.198 (inactive) (15 min) and 0.946 (inactive) (30 min).

As to CATTRVRRRSAGNASASA [FS-1100], the “furin cleavage Z-score” value is 8.61 (active) (7.5 min), 10.7 (active) (15 min) and 6.67 (active) (30 min).

As to CAVFGPLWILAGNASASA [HC608], the “furin cleavage Z-score” value is, setting by setting: (7.5 min) -0.487 (inactive); (15 min) -1.14 (inactive); (30 min) -0.989 (inactive).

On to CARRLRDQEAAGNASASA [FS-1781], for which the “furin cleavage Z-score” value by setting is: (7.5 min) 0.143 (inactive); (15 min) -1.21 (inactive); (30 min) -0.196 (inactive).

Regarding CARTPREVEAAGNASASA [FS-2467], the “furin cleavage Z-score” value is, setting by setting: (7.5 min) 1.78; (15 min) 1.61; (30 min) 4.16 (active).

With CARRPRHLSAAGNASASA [FS-1837], the “furin cleavage Z-score” value (7.5 min) is 5.27 (active), the “furin cleavage Z-score” value (15 min) is 4.94 (active) and the “furin cleavage Z-score” value (30 min) is 5.51 (active).

As for CARRPRRVEAAGNASASA [FS-1921], the “furin cleavage Z-score” value (7.5 min) was 1.67, the “furin cleavage Z-score” value (15 min) stood at 1.82 and the “furin cleavage Z-score” value (30 min) was 3.69 (active).

On to CARRPRQKEAAGNASASA [FS-2782], for which the “furin cleavage Z-score” value (7.5 min) is 0.0199 (inactive), the “furin cleavage Z-score” value (15 min) was -1.9 (inactive) and the “furin cleavage Z-score” value (30 min) was -0.838 (inactive).

With CARRPRRVIAAGNASASA [FS-2179], the “furin cleavage Z-score” value (7.5 min) is -0.112 (inactive), the “furin cleavage Z-score” value (15 min) was 2.08 and the “furin cleavage Z-score” value (30 min) was 3.81 (active).

For the sequence CARTPRSSSAAGNASASA [FS-2833], the “furin cleavage Z-score” value runs as follows: (7.5 min) 0.99 (inactive); (15 min) -0.243 (inactive); (30 min) 2.32.

Turning to CARRPQDVKFAGNASASA [HC169], the “furin cleavage Z-score” value runs as follows: (7.5 min) -0.409 (inactive); (15 min) -1.01 (inactive); (30 min) -0.285 (inactive).

For the sequence CAALMTGYTGAGNASASA [HC880], the “furin cleavage Z-score” value is -1.03 (inactive) (7.5 min), -2.97 (inactive) (15 min) and -0.313 (inactive) (30 min).

With CAEFVVCCSMAGNASASA [HC2127], the “furin cleavage Z-score” value is, setting by setting: (7.5 min) -1.01 (inactive); (15 min) 0.711 (inactive); (30 min) -0.748 (inactive).

Consider CASTNCSAHLAGNASASA [HC2521], for which the “furin cleavage Z-score” value reads like this: (7.5 min) 1.3; (15 min) -0.319 (inactive); (30 min) 0.484 (inactive).

On to CAESYSSMPPAGNASASA [HC1352], for which the “furin cleavage Z-score” value is 0.813 (inactive) (7.5 min), -0.573 (inactive) (15 min) and -0.906 (inactive) (30 min).

As for CAMDVVCCSMAGNASASA [HC2106], the “furin cleavage Z-score” value (7.5 min) is -0.103 (inactive), the “furin cleavage Z-score” value (15 min) is -0.752 (inactive) and the “furin cleavage Z-score” value (30 min) is -0.482 (inactive).

Consider CARDWAHNGLAGNASASA [HC639], for which the “furin cleavage Z-score” value is, setting by setting: (7.5 min) 0.358 (inactive); (15 min) -0.707 (inactive); (30 min) 0.626 (inactive).

As to CARGKRHATKAGNASASA [FS-2015], the “furin cleavage Z-score” value was 7.59 (active) (7.5 min), 7.53 (active) (15 min) and 7.79 (active) (30 min).

With CAQRKRGGTAAGNASASA [WN1], the “furin cleavage Z-score” value (7.5 min) is -1.04 (inactive), the “furin cleavage Z-score” value (15 min) was 0.079 (inactive) and the “furin cleavage Z-score” value (30 min) is -0.249 (inactive).

Regarding CARGKRYSYKAGNASASA [FS-2019], the “furin cleavage Z-score” value runs as follows: (7.5 min) 0.222 (inactive); (15 min) 0.712 (inactive); (30 min) 1.19.

For the sequence CARGKRRREKAGNASASA [FS-2017], the “furin cleavage Z-score” value (7.5 min) is -0.00549 (inactive), the “furin cleavage Z-score” value (15 min) is -0.584 (inactive) and the “furin cleavage Z-score” value (30 min) was -1.52 (inactive).

Take CARGKRQATAAGNASASA [FS-2016]: the “furin cleavage Z-score” value by setting is: (7.5 min) 7.14 (active); (15 min) 9.61 (active); (30 min) 6.1 (active).

For the sequence CAGERCDLEDAGNASASA [HC485], the “furin cleavage Z-score” value (7.5 min) is 0.0125 (inactive), the “furin cleavage Z-score” value (15 min) is -0.597 (inactive) and the “furin cleavage Z-score” value (30 min) was 0.387 (inactive).

For CASSYGFQYSAGNASASA [HC1465], the “furin cleavage Z-score” value (7.5 min) was determined as 1.75, the “furin cleavage Z-score” value (15 min) is 0.0331 (inactive) and the “furin cleavage Z-score” value (30 min) was -0.209 (inactive).

On to CATTPCSGSMAGNASASA [HC1926], for which the “furin cleavage Z-score” value runs as follows: (7.5 min) -0.191 (inactive); (15 min) 0.357 (inactive); (30 min) -1.65 (inactive).

Turning to CAARDQLEQAAGNASASA [HC1588], the “furin cleavage Z-score” value is, setting by setting: (7.5 min) 1.26; (15 min) 0.408 (inactive); (30 min) -0.23 (inactive).

Consider CAIFSRVKKSAGNASASA [FS-802], for which the “furin cleavage Z-score” value by setting is: (7.5 min) 3.99 (active); (15 min) 2.87; (30 min) 3.95 (active).

Take CAMIHRFWKSAGNASASA [FS-1376]: the “furin cleavage Z-score” value was 0.282 (inactive) (7.5 min), -1.21 (inactive) (15 min) and -1.26 (inactive) (30 min).

Take CAVPPRRKKSAGNASASA [FS-736]: the “furin cleavage Z-score” value (7.5 min) stood at 3.36, the “furin cleavage Z-score” value (15 min) came out at 2.71 and the “furin cleavage Z-score” value (30 min) is 4.45 (active).

In the case of CALKHRVKKSAGNASASA [FS-1358], the “furin cleavage Z-score” value runs as follows: (7.5 min) 8.56 (active); (15 min) 10.2 (active); (30 min) 8.6 (active).

For the sequence CAKGSRRKKSAGNASASA [FS-39], the “furin cleavage Z-score” value (7.5 min) was 5.36 (active), the “furin cleavage Z-score” value (15 min) is 4.72 (active) and the “furin cleavage Z-score” value (30 min) was 4.1 (active).

Turning to CANAHRDKKSAGNASASA [FS-831], the “furin cleavage Z-score” value was -0.25 (inactive) (7.5 min), -0.94 (inactive) (15 min) and -2.16 (inactive) (30 min).

CASFDRKKKSAGNASASA [FS-1485]: the “furin cleavage Z-score” value was -0.34 (inactive) (7.5 min), -0.366 (inactive) (15 min) and -0.05 (inactive) (30 min).

As for CAIFSRCARSAGNASASA [FS-1343], the “furin cleavage Z-score” value was 0.568 (inactive) (7.5 min), 0.619 (inactive) (15 min) and 1.19 (30 min).

Regarding CATGSPITYSAGNASASA [HC804], the “furin cleavage Z-score” value reads like this: (7.5 min) -0.202 (inactive); (15 min) -0.337 (inactive); (30 min) -0.568 (inactive).
